Bioassay records deposited in PubChem BioAssay by Broad Institute.
aSyn 5UTR act: Activators working through SNCA 5'UTR binding (MLPCN); alpha-synuclein 5'UTR reporter, activators screen; activity score, % (tested at 7.5 µM), hits read low; 300,000 tested, 7.1% active; in the data active means activity score below about -60%
Of the large screens only hits and unclear results are named; the others gave an inactive call. Only a sample is shown.

C=CCc1ccc(OCCOc2cccc3ccc(C)nc23)c(OC)c1	aSyn 5UTR act -69
CC1CCN(C(=O)CSCc2ccc(Cl)cc2)CC1	aSyn 5UTR act -95.5
CC(C)Sc1nc2ccc(N3C(=O)C4CCCCC4C3=O)cc2s1 (stereo not drawn)	aSyn 5UTR act -126
C=CCn1c(C)cc(-c2csc(NC(=O)C3=COCCO3)n2)c1C	aSyn 5UTR act -89
O=C(CSc1nc2ccccc2s1)N1CCCCC1	aSyn 5UTR act -110
COc1cc(CNc2ccc3[nH]c(=O)[nH]c3c2)ccc1OCc1ccc(F)cc1	aSyn 5UTR act -91
COc1ccc(-c2nnc(SCC(=O)N3CCCC3)o2)c(OC)c1	aSyn 5UTR act -83
O=C(NCc1ccccc1)C(=O)NCC1COc2ccccc2O1 (stereo not drawn)	aSyn 5UTR act -145.1
CN1/C(=C\C(=O)c2cccnc2)Sc2ccccc21	aSyn 5UTR act -94
O=C(Cc1ccccc1[N+](=O)[O-])OCC(=O)c1c[nH]c2ccccc12	aSyn 5UTR act -69
CSCCNC(=O)c1ccc2nc(C3CCCCC3)oc2c1	aSyn 5UTR act -66.5
COc1ccc(C2=NCN(c3ccc(C)cc3)C(=S)N2)cc1	aSyn 5UTR act -138
O=[N+]([O-])c1cccnc1Oc1ccc(C2SCCS2)cc1	aSyn 5UTR act -106.3
C[C@H]1O[C@@H](O[C@H]2[C@@H](O)C[C@H](O[C@H]3[C@@H](O)C[C@H](O[C@H]4CC[C@@]5(C)[C@H](CC[C@@H]6[C@@H]5C[C@@H](O)[C@]5(C)[C@@H](C7=CC(=O)OC7)CC[C@]65O)C4)O[C@@H]3C)O[C@@H]2C)C[C@H](O)[C@@H]1O	none
CC(=O)[C@@]1(O)C(C)CC2C3C=C(C)C4=Cc5c(cnn5-c5ccccc5)C[C@]4(C)C3C(O)C[C@@]21C (stereo partly drawn)	none
CCOC(=O)c1ccc(NC(=O)c2ccnn2C)cc1	aSyn 5UTR act -159
COc1ccc(/C(C)=N/Nc2ccc(F)cc2F)c(O)c1	aSyn 5UTR act -97
CCc1ccc(NC(=O)c2noc3c2CCc2ccccc2-3)cc1	aSyn 5UTR act -95
O=C(CSc1cccs1)Nc1cccc2ccccc12	aSyn 5UTR act -112
O=C(Nc1nccs1)c1ccc2nccnc2c1	aSyn 5UTR act -160.6
COc1cc(CNc2ccc(CNc3ncn[nH]3)cc2)ccc1OCc1ccccc1	aSyn 5UTR act -117
COCCCNC(=S)NC(=O)c1ccc(C)cc1	aSyn 5UTR act -125
CC(C)(C)c1csc(NC(=O)c2ccc3nccnc3c2)n1	aSyn 5UTR act -178
COC(=O)N/N=C\c1ccccc1OC/C=C/c1ccccc1	aSyn 5UTR act -123
Cc1ccc(NC(=S)NNC(=O)c2ccccc2OC(F)F)cc1	aSyn 5UTR act -86.7
c1ccc(OCCCc2nc(-c3ccccn3)no2)cc1	aSyn 5UTR act -84.7
COc1ccc(Nc2oc(COc3ccc(C)cc3)nc2C#N)cc1	none
O=C(N[C@@H](Cc1c[nH]c2ccccc12)C(=O)NC1CC1)c1ccccc1Cl	aSyn 5UTR act -160
CSc1nc(-c2ccc(Cl)cc2)nn1C(=O)c1ccco1	aSyn 5UTR act -107
O=[N+]([O-])c1ccccc1-c1cc(-c2ccccc2O)n[nH]1	aSyn 5UTR act -256
CCc1ccc(Nc2ncc3c(n2)CC(C)CC3=O)cc1 (stereo not drawn)	aSyn 5UTR act -135
Cc1cc2oc(=O)cc(CN3CCC(C)CC3)c2cc1C	aSyn 5UTR act -81.9
N#C/C(=C\c1c(N2CCN(c3ccccc3)CC2)nc2ccccn2c1=O)C(N)=O	aSyn 5UTR act -71
Cc1ncc(CO)c(/C=N/N=C/c2ccccc2O)c1O	aSyn 5UTR act -89
COc1ccc(C2Nc3ccccc3C(=O)N2c2ccc(C)cc2)cc1Cn1cc([N+](=O)[O-])cn1 (stereo not drawn)	aSyn 5UTR act -86.6
O=C(OCc1nnc(-c2ccccc2)o1)c1ccc2c(c1)OCCO2	aSyn 5UTR act -62
CN(C)c1nc(F)c(F)c(S(=O)(=O)c2ccccc2)c1F	aSyn 5UTR act -93.9
O=c1cc2oc3cc(O)c(O)cc3c(-c3ccccc3[N+](=O)[O-])c-2cc1O	none
O=C(c1ccc2c3n(nc2c1)-c1ccccc1CO3)N1CCOCC1	aSyn 5UTR act -114
O=C(CCCN1C(=O)/C(=C/c2ccc3c(c2)OCO3)SC1=S)Nc1ccc(C(=O)O)cc1	none
O=c1c2ccccc2nnn1CSc1ccccc1	aSyn 5UTR act -75
O=C(COc1ccc(Cl)cc1)Nc1ccc(Cl)cn1	aSyn 5UTR act -125.3
Cc1cc(N2CCCC2)c(F)cc1/C=C\[N+](=O)[O-]	aSyn 5UTR act -79
CC(=O)Nc1nc(-c2ccc3c(c2)CCN3S(C)(=O)=O)cs1	aSyn 5UTR act -207
Cc1cnc(NC(=O)COc2ccccc2Cl)s1	none
CCOc1c(OC(C)=O)ccc(/C=C/c2ccc3cccc(OC)c3n2)c1[N+](=O)[O-]	aSyn 5UTR act -76
Oc1ccc(Nc2nc(N3CCCC3)c3ccccc3n2)cc1	aSyn 5UTR act -579
O=[N+]([O-])c1ccccc1S(=O)(=O)c1ccccc1	aSyn 5UTR act -79
COc1ccc(/C=C2/SC(=S)N(CCC(=O)O)C2=O)cc1	none
CCCn1ncc2c(Nc3ccc(C)c(C)c3)ncnc21	aSyn 5UTR act -92
COc1ccc(Cl)c2c1[nH]c1nc(SCc3ccccn3)nnc12	aSyn 5UTR act -105.7
Cc1cccc(NC(=S)NNC(=O)c2sccc2C)c1	aSyn 5UTR act -134.2
S=C(N/N=C/c1ccc2ncccc2c1)Nc1cccnc1	none
C=CCN(CC=C)C(=O)C1CCN(Cc2ccc(OCc3ccccc3)cc2)CC1	aSyn 5UTR act -97
CS(=O)c1nc(-c2ccc(Br)cc2)cc(-c2ccccc2)c1C#N (stereo not drawn)	none
COc1ccc(-c2coc3cc(O)ccc3c2=O)cc1OC	aSyn 5UTR act -66
c1cnc(SCCOc2cccc3ccccc23)nc1	aSyn 5UTR act -186.2
CCOc1ccc(OCc2cccc(C(=O)N3CCOCC3)c2)cc1	none
O=C(Nc1nccs1)c1cncc(Br)c1	aSyn 5UTR act -145.4
CCCCN1C(=O)/C(=C/C=C2\SCCN2C)SC1=S	aSyn 5UTR act -120.8
O=C(Nc1ccc(CN2CCOCC2)cc1)c1ccc2ccccc2c1	aSyn 5UTR act -182
CC1(C(=O)Nc2nc3ccccc3s2)CC1(Br)Br (stereo not drawn)	aSyn 5UTR act -118
COc1ccc(/C=C2/C(=O)N(c3ccccc3)N=C2C)cc1	none
C/C(=N\NC(=O)c1csc(C)c1C)c1ccc(Cl)s1	aSyn 5UTR act -125
CCOC(=O)/C(C#N)=C/N=c1ccc(C)cn1C	aSyn 5UTR act -88
Cc1ccc(SCc2nc(-c3ccccn3)no2)cc1	aSyn 5UTR act -106.0
CN1/C(=C/C(=O)C2CCC2)Sc2ccccc21	aSyn 5UTR act -89
COCCn1c(C)cc(C(=O)CN2C(=O)NC3(CCCCCCC3)C2=O)c1C	aSyn 5UTR act -99.2
COc1cccc2sc(Nc3nc(-c4ccncc4)cs3)nc12	none
COc1ccc(NC(=O)c2oc3ccccc3c2NC(=O)C2CCCO2)cc1OC (stereo not drawn)	aSyn 5UTR act -116
CCCCC(=O)Nc1ccc2c(c1)nc1n2CCSC1	aSyn 5UTR act -84
CCCCCN1C(=O)/C(=C/c2c(N3CCc4ccccc4C3)nc3ccccn3c2=O)SC1=S	aSyn 5UTR act -94
CCc1ccc(NC(=O)c2[nH]c(C)c(C(C)=O)c2C)cc1	aSyn 5UTR act -223
CCOc1ccc(NC(=O)Nc2nnc(CC)s2)cc1	aSyn 5UTR act -104.9
O=C(c1cc(-c2ccc(Cl)c(Cl)c2)on1)N1CCOCC1	aSyn 5UTR act -151
C=CC[n+]1c(-c2ccc(C)cc2)csc1Nc1ccc(NC(C)=O)cc1	none
CCC(C)c1ccc(NC(=O)C2CC3CCC2C3)cc1 (stereo not drawn)	aSyn 5UTR act -99
Cc1ccc(C)c(C2NC(=O)c3ccccc3N2)c1 (stereo not drawn)	aSyn 5UTR act -70
Cc1ccc(NC(=O)C2CC2c2ccccc2)c([N+](=O)[O-])c1 (stereo not drawn)	aSyn 5UTR act -88
